Laboratory results taken from PubChem BioAssay (EPA / NIEHS).
Active and inactive are the calls of the source. Rule for the calls, unless noted: active = hit-call score of the fitted dose curve at least 0.9, where 1 is the maximum; inactive = score below 0.9.

System: Thyroperoxidase (TPO), gene 54314
Test: CCTE_Simmons_AUR_rTPO: CCTE's Amplex UltraRed Assay for Thyroperoxidase (TPO) Inhibition, Simmons Lab (AID 2283662; active = hit-call score of the fitted dose curve at least 0.9, where 1 is the maximum;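 note: potency for loss of signal meaning inhibition of peroxidase activity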)
Method in brief: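 Rat thyroid microsomes (5 ug protein) were incubated with test compound (8 concentrations, 5 nM–87.5 uM final, 0.5% DMSO), 25 uM Amplex UltraRed and 300 uM H2O2 in 200 mM phosphate buffer for 30 min at 37C in the dark; fluorescence read at 544/590 nm.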

Row | Structure (SMILES) | AC50
1 | O=c1c(O)c(-c2ccc(O)cc2)oc2cc(O)cc(O)c12 | 0.0805 µM (active)
2 | O=C(Nc1ccc2c(O)c(N=Nc3ccc(N=Nc4ccc(S(=O)(=O)O)cc4)cc3)c(S(=O)(=O)O)cc2c1)c1ccccc1 | 32.7 µM (active)
3 | COc1ccc(N=Nc2cc(C)c(N=Nc3ccc(S(=O)(=O)O)cc3)cc2OC)cc1 | 53.9 µM (active)
4 | C=C1CC[C@H](O)C/C1=C/C=C1\CCC[C@]2(C)[C@@H]([C@H](C)/C=C/[C@H](C)C(C)C)CC[C@@H]12 | 41.3 µM (active)
5 | CCOc1ccc(N=Nc2ccc(C=Cc3ccc(N=Nc4ccc(OCC)cc4)cc3S(=O)(=O)O)c(S(=O)(=O)O)c2)cc1 | 30.2 µM (active)
6 | CCc1cc(C(C)(C)C)c(O)c(C(C)(C)C)c1 | 4.83 µM (active)
7 | CC(CN=Cc1ccccc1O)N=Cc1ccccc1O (stereo not drawn) | 26 µM (active)

Read-out: not listed separately
Test: CEETOX_H295R_MTT_cell_viability: Viability Assessment in the CeeTox HT-H295R MTT Assay (AID 2283718);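 for AC50: curve fitted both ways so AC50 may mark viability loss or gain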
Method in brief: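 Human H295R adrenal cells, prestimulated 48 h with 10 uM forskolin, were exposed 48 h to chemicals in 0.1% DMSO. Viability was measured in the same wells by MTT (0.5 mg/ml, 4 h, 37 C), absorbance 570/650 nm, as percent of controls.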

Row | Structure (SMILES) | outcome | AC50
8 | CC=Cc1ccc(OCC)c(O)c1 | inactive | –
9 | CCC(C)c1cc([N+](=O)[O-])cc([N+](=O)[O-])c1OC(=O)OC(C)C (stereo not drawn) | inactive | –
10 | OCc1cccc(Oc2ccccc2)c1 | inactive | –
11 | O=C(Nc1ccc2c(O)c(N=Nc3ccc(N=Nc4ccc(S(=O)(=O)O)cc4)cc3)c(S(=O)(=O)O)cc2c1)c1ccccc1 | inactive | –
12 | COc1ccc(OC)c(N=Nc2c(O)ccc3ccccc23)c1 | inactive | –
13 | Cc1cc(=O)oc2cc(N(C)C)ccc12 | inactive | –
14 | CCOC(=O)[C@@H](C)Oc1ccc(Oc2nc3ccc(Cl)cc3o2)cc1 | inactive | –
15 | C=C[Si]1(C)O[Si](C)(C=C)O[Si](C)(C=C)O[Si](C)(C=C)O1 (stereo not drawn) | inactive | –
16 | COc1ccc(N=Nc2cc(C)c(N=Nc3ccc(S(=O)(=O)O)cc3)cc2OC)cc1 | inactive | –
17 | C=C1CC[C@H](O)C/C1=C/C=C1\CCC[C@]2(C)[C@@H]([C@H](C)/C=C/[C@H](C)C(C)C)CC[C@@H]12 | – | 83.4 µM (active)
18 | COc1ccc(CCN2CCC(Nc3nc4ccccc4n3Cc3ccc(F)cc3)CC2)cc1 | inactive | –
19 | Nc1ccc(N)c2c1C(=O)c1ccccc1C2=O | inactive | –
20 | CC1(C)C(=O)N(Cl)C(=O)N1Br | inactive | –
21 | COCCc1ccc(OCC(O)CNC(C)C)cc1 (stereo not drawn) | inactive | –
22 | CC=Cc1ccc(OC)c(OC)c1 | inactive | –
23 | CC(C)Nc1nc(N)nc(Cl)n1 | inactive | –
24 | CC(C)(C)CC(C)(C)c1ccc(OCCOCC[N+](C)(C)Cc2ccccc2)cc1 | inactive | –
25 | BrCc1cccc(Oc2ccccc2)c1 | inactive | –
26 | CCc1cc(C(C)(C)C)c(O)c(C(C)(C)C)c1 | inactive | –
27 | CCCCCCCCN1CCCC1=O | – | 0.882 µM (active)
28 | CC(CN=Cc1ccccc1O)N=Cc1ccccc1O (stereo not drawn) | – | 2.57 µM (active)
